Experimental data published in PMC9911399, “Two distinct binding modes provide the RNA-binding protein RbFox with extraordinary sequence specificity”.
Changes are numbered by the printed parent chain; changes in the protein carry UniProt numbers. The full ranking holds about 16,000 sequences; the median of “ka relative to ugcaugu” is about 0.0091, and the highest 2% start at about 0.032. This is one part of a sample in which the highest values are shown more often than they occur.

T1: RBFOX1 RRM (Homo sapiens, UniProt Q9NWB1 109-208)
T1 sequence: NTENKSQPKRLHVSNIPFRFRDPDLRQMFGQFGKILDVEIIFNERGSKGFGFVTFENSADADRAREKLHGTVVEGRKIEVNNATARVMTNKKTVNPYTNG

B1: GCUGUAU (DNA:RNA)
RNA: GGGAGACCGGAAUUCAGAUUGUCCGCUGUAUUUAAAUCCCGUCGUAGCCACCA
DNA 1: CAATCTGAATTCCGGTCTCCC
DNA 2: TGGTGGCTACGACGGGATT
B2: AUACGAU (DNA:RNA)
RNA: B1 RNA with G25A, C26U, U27A, G28C, U29G
DNA 1: CAATCTGAATTCCGGTCTCCC
DNA 2: TGGTGGCTACGACGGGATT
B3: AUUCUCC (DNA:RNA)
RNA: B1 RNA with G25A, C26U, G28C, A30C, U31C
DNA 1: CAATCTGAATTCCGGTCTCCC
DNA 2: TGGTGGCTACGACGGGATT
B4: CACCUGC (DNA:RNA)
RNA: B1 RNA with G25C, C26A, U27C, G28C, A30G, U31C
DNA 1: CAATCTGAATTCCGGTCTCCC
DNA 2: TGGTGGCTACGACGGGATT
B5: GGUACUC (DNA:RNA)
RNA: B1 RNA with C26G, G28A, U29C, A30U, U31C
DNA 1: CAATCTGAATTCCGGTCTCCC
DNA 2: TGGTGGCTACGACGGGATT
B6: CGGGUCG (DNA:RNA)
RNA: B1 RNA with G25C, C26G, U27G, A30C, U31G
DNA 1: CAATCTGAATTCCGGTCTCCC
DNA 2: TGGTGGCTACGACGGGATT
B7: GGGGAGA (DNA:RNA)
RNA: B1 RNA with C26G, U27G, U29A, A30G, U31A
DNA 1: CAATCTGAATTCCGGTCTCCC
DNA 2: TGGTGGCTACGACGGGATT
B8: GGGUCGU (DNA:RNA)
RNA: B1 RNA with C26G, U27G, G28U, U29C, A30G
DNA 1: CAATCTGAATTCCGGTCTCCC
DNA 2: TGGTGGCTACGACGGGATT
B9: CGGGUAC (DNA:RNA)
RNA: B1 RNA with G25C, C26G, U27G, U31C
DNA 1: CAATCTGAATTCCGGTCTCCC
DNA 2: TGGTGGCTACGACGGGATT
B10: GGGGUCG (DNA:RNA)
RNA: B1 RNA with C26G, U27G, A30C, U31G
DNA 1: CAATCTGAATTCCGGTCTCCC
DNA 2: TGGTGGCTACGACGGGATT
B11: GGGGUAC (DNA:RNA)
RNA: B1 RNA with C26G, U27G, U31C
DNA 1: CAATCTGAATTCCGGTCTCCC
DNA 2: TGGTGGCTACGACGGGATT
B12: CGUACUC (DNA:RNA)
RNA: B1 RNA with G25C, C26G, G28A, U29C, A30U, U31C
DNA 1: CAATCTGAATTCCGGTCTCCC
DNA 2: TGGTGGCTACGACGGGATT
B13: GGGUACU (DNA:RNA)
RNA: B1 RNA with C26G, U27G, G28U, U29A, A30C
DNA 1: CAATCTGAATTCCGGTCTCCC
DNA 2: TGGTGGCTACGACGGGATT
B14: GGGGUCC (DNA:RNA)
RNA: B1 RNA with C26G, U27G, A30C, U31C
DNA 1: CAATCTGAATTCCGGTCTCCC
DNA 2: TGGTGGCTACGACGGGATT
B15: GUACUCU (DNA:RNA)
RNA: B1 RNA with C26U, U27A, G28C, A30C
DNA 1: CAATCTGAATTCCGGTCTCCC
DNA 2: TGGTGGCTACGACGGGATT
B16: GGGUCCG (DNA:RNA)
RNA: B1 RNA with C26G, U27G, G28U, U29C, A30C, U31G
DNA 1: CAATCTGAATTCCGGTCTCCC
DNA 2: TGGTGGCTACGACGGGATT
B17: AGCUCAC (DNA:RNA)
RNA: B1 RNA with G25A, C26G, U27C, G28U, U29C, U31C
DNA 1: CAATCTGAATTCCGGTCTCCC
DNA 2: TGGTGGCTACGACGGGATT
B18: ACUGACU (DNA:RNA)
RNA: B1 RNA with G25A, U29A, A30C
DNA 1: CAATCTGAATTCCGGTCTCCC
DNA 2: TGGTGGCTACGACGGGATT
B19: UAAAUCG (DNA:RNA)
RNA: B1 RNA with G25U, C26A, U27A, G28A, A30C, U31G
DNA 1: CAATCTGAATTCCGGTCTCCC
DNA 2: TGGTGGCTACGACGGGATT
B20: GAAAAGU (DNA:RNA)
RNA: B1 RNA with C26A, U27A, G28A, U29A, A30G
DNA 1: CAATCTGAATTCCGGTCTCCC
DNA 2: TGGTGGCTACGACGGGATT
B21: AGAAACC (DNA:RNA)
RNA: GGGAGACCGGAAUUCAGAUUGUCCAGAAACCUUAAAUCCCGUCGUAGCCACCA
DNA 1: CAATCTGAATTCCGGTCTCCC
DNA 2: TGGTGGCTACGACGGGATT
B22: CUCAAUG (DNA:RNA)
RNA: B21 RNA with A25C, G26U, A27C, C30U, C31G
DNA 1: CAATCTGAATTCCGGTCTCCC
DNA 2: TGGTGGCTACGACGGGATT
B23: CGCGAUA (DNA:RNA)
RNA: B21 RNA with A25C, A27C, A28G, C30U, C31A
DNA 1: CAATCTGAATTCCGGTCTCCC
DNA 2: TGGTGGCTACGACGGGATT
B24: ACCAGGG (DNA:RNA)
RNA: B21 RNA with G26C, A27C, A29G, C30G, C31G
DNA 1: CAATCTGAATTCCGGTCTCCC
DNA 2: TGGTGGCTACGACGGGATT
B25: GUCCCCC (DNA:RNA)
RNA: B21 RNA with A25G, G26U, A27C, A28C, A29C
DNA 1: CAATCTGAATTCCGGTCTCCC
DNA 2: TGGTGGCTACGACGGGATT
B26: ACUCCAA (DNA:RNA)
RNA: B1 RNA with G25A, G28C, U29C, U31A
DNA 1: CAATCTGAATTCCGGTCTCCC
DNA 2: TGGTGGCTACGACGGGATT
B27: ACCAGAU (DNA:RNA)
RNA: B1 RNA with G25A, U27C, G28A, U29G
DNA 1: CAATCTGAATTCCGGTCTCCC
DNA 2: TGGTGGCTACGACGGGATT
B28: AAGCGUC (DNA:RNA)
RNA: B21 RNA with G26A, A27G, A28C, A29G, C30U
DNA 1: CAATCTGAATTCCGGTCTCCC
DNA 2: TGGTGGCTACGACGGGATT
B29: CAUGGGA (DNA:RNA)
RNA: B1 RNA with G25C, C26A, U29G, A30G, U31A
DNA 1: CAATCTGAATTCCGGTCTCCC
DNA 2: TGGTGGCTACGACGGGATT
B30: GUGGUCC (DNA:RNA)
RNA: B1 RNA with C26U, U27G, A30C, U31C
DNA 1: CAATCTGAATTCCGGTCTCCC
DNA 2: TGGTGGCTACGACGGGATT
B31: GGCGGCC (DNA:RNA)
RNA: B21 RNA with A25G, A27C, A28G, A29G
DNA 1: CAATCTGAATTCCGGTCTCCC
DNA 2: TGGTGGCTACGACGGGATT
B32: UUGGUCG (DNA:RNA)
RNA: B1 RNA with G25U, C26U, U27G, A30C, U31G
DNA 1: CAATCTGAATTCCGGTCTCCC
DNA 2: TGGTGGCTACGACGGGATT
B33: GUCGGCC (DNA:RNA)
RNA: B21 RNA with A25G, G26U, A27C, A28G, A29G
DNA 1: CAATCTGAATTCCGGTCTCCC
DNA 2: TGGTGGCTACGACGGGATT
B34: GGCCUUG (DNA:RNA)
RNA: B1 RNA with C26G, U27C, G28C, A30U, U31G
DNA 1: CAATCTGAATTCCGGTCTCCC
DNA 2: TGGTGGCTACGACGGGATT
B35: GUCCUUG (DNA:RNA)
RNA: B1 RNA with C26U, U27C, G28C, A30U, U31G
DNA 1: CAATCTGAATTCCGGTCTCCC
DNA 2: TGGTGGCTACGACGGGATT
B36: UUGGUUG (DNA:RNA)
RNA: B1 RNA with G25U, C26U, U27G, A30U, U31G
DNA 1: CAATCTGAATTCCGGTCTCCC
DNA 2: TGGTGGCTACGACGGGATT
B37: UUGUUGG (DNA:RNA)
RNA: B1 RNA with G25U, C26U, U27G, G28U, A30G, U31G
DNA 1: CAATCTGAATTCCGGTCTCCC
DNA 2: TGGTGGCTACGACGGGATT
B38: UUGGUCC (DNA:RNA)
RNA: B21 RNA with A25U, G26U, A27G, A28G, A29U
DNA 1: CAATCTGAATTCCGGTCTCCC
DNA 2: TGGTGGCTACGACGGGATT
B39: UUGUUCG (DNA:RNA)
RNA: B21 RNA with A25U, G26U, A27G, A28U, A29U, C31G
DNA 1: CAATCTGAATTCCGGTCTCCC
DNA 2: TGGTGGCTACGACGGGATT
B40: UCCUUGG (DNA:RNA)
RNA: B1 RNA with G25U, U27C, G28U, A30G, U31G
DNA 1: CAATCTGAATTCCGGTCTCCC
DNA 2: TGGTGGCTACGACGGGATT
B41: UUGUCCG (DNA:RNA)
RNA: B21 RNA with A25U, G26U, A27G, A28U, A29C, C31G
DNA 1: CAATCTGAATTCCGGTCTCCC
DNA 2: TGGTGGCTACGACGGGATT

biological target: T1, RBFOX1 RRM; assay: EMSA; HiTS-Eq, 1 nM pool, 10 min; buffer printed only for the single-RNA assays: 10 mM Tris pH 7.5, 150 mM NaCl, 3.4 mM EDTA, 0.001% NP-40, 30 C; conditions: tags: His6 N-terminal (pET28a); label: 5' 32P
In short: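 These values rest on relative association constants, computed from read-count changes of each RNA species versus the control reaction and normalised to the cognate motif. Reads came from free RNA recovered by 8% native PAGE after purified RbFox RRM (wild type or mutant) at increasing concentrations was equilibrated for 10 min in 50 µL with 1 nM of a 5′-radiolabelled pool with 7 randomized nucleotides and DNA-annealed flanks.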

Binder | binding signal
B1 | 0.013 KA relative to UGCAUGU
B2 | 0.00313 KA relative to UGCAUGU
B3 | 0.00179 KA relative to UGCAUGU
B4 | 0.00791 KA relative to UGCAUGU
B5 | 0.032 KA relative to UGCAUGU
B6 | 0.0322 KA relative to UGCAUGU
B7 | 0.0242 KA relative to UGCAUGU
B8 | 0.0214 KA relative to UGCAUGU
B9 | 0.0309 KA relative to UGCAUGU
B10 | 0.0492 KA relative to UGCAUGU
B11 | 0.0356 KA relative to UGCAUGU
B12 | 0.00584 KA relative to UGCAUGU
B13 | 0.0165 KA relative to UGCAUGU
B14 | 0.0259 KA relative to UGCAUGU
B15 | 0.0101 KA relative to UGCAUGU
B16 | 0.0257 KA relative to UGCAUGU
B17 | 0.00457 KA relative to UGCAUGU
B18 | 0.00677 KA relative to UGCAUGU
B19 | 0.00678 KA relative to UGCAUGU
B20 | 0.00662 KA relative to UGCAUGU
B21 | 0.00391 KA relative to UGCAUGU

Binder | binding signal
B22 | 0.00378 KA relative to UGCAUGU
B23 | 0.00807 KA relative to UGCAUGU
B24 | 0.00782 KA relative to UGCAUGU
B25 | 0.0163 KA relative to UGCAUGU
B26 | 0.000959 KA relative to UGCAUGU
B27 | 0.00102 KA relative to UGCAUGU
B28 | 0.00965 KA relative to UGCAUGU
B29 | 0.00261 KA relative to UGCAUGU
B30 | 0.0226 KA relative to UGCAUGU
B31 | 0.0183 KA relative to UGCAUGU
B32 | 0.0376 KA relative to UGCAUGU
B33 | 0.0169 KA relative to UGCAUGU
B34 | 0.0328 KA relative to UGCAUGU
B35 | 0.0114 KA relative to UGCAUGU
B36 | 0.0398 KA relative to UGCAUGU
B37 | 0.0248 KA relative to UGCAUGU
B38 | 0.0262 KA relative to UGCAUGU
B39 | 0.0364 KA relative to UGCAUGU
B40 | 0.0132 KA relative to UGCAUGU
B41 | 0.0163 KA relative to UGCAUGU
